Test results from the supplement of paper PMC10338343.
± gives the standard deviation.

Test system: MILI (PIWIL2) piRISC loaded with piRNA #1 (26 nt)
Assay: pre-steady-state target cleavage rate (min^-1); guide: piRNA #1 5'p-UGAGGUAGUAGGUUGUAUAGUAUCCA; MIWI and MILI are mouse PIWI proteins and EfPiwi is from a freshwater sponge; tags in brackets are library labels; higher = faster piRNA-guided slicing of the target
Conditions: auxiliary factor: 500 nM mouse GTSF1
Protocol: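 Cleave-'n-Seq: a library of target RNAs (target site embedded in constant flanks, ACAGCATTCCGCGTTAGTGATATCCG... 5' flank; DNA-blocked outside the site) at 0.1 nM was incubated with 1 nM active mouse MILI or MIWI piRISC (synthetic 5'-monophosphorylated piRNA guide) with or without 500 nM mouse GTSF1 at 33 °C for 1 min to 16 h. Uncleaved targets were sequenced and normalised to non-target controls, and the pooled three trials were fitted to a burst-and-steady-state model to give the pre-steady-state cleavage rate (min^-1; k3 is constrained to at most 1e-4). Sequence is the target site only; target names encode pairing extent (gX:gY) and contiguous / 1-mismatch / 2-mismatch / bulge geometry. Fits with R² ≤ 0 are excluded.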

Point of comparison: GGAGUGGAUACUAUACAACCUAUCUACCUCA, “pre-steady-state target cleavage rate” value 0.113 ± 0.0078. Against it:
- GGAGACCUAACUAUACUACCUACUACCUCA — within error, 0.125 ± 0.022
- GGAGUGGAUAGUAUACAUCCUACUACCUCA — higher, 0.189 ± 0.017
- GGAGACCUUACUCAUACAACCUACUACCUCA — within error, 0.122 ± 0.016
- GGAGAGGAUACUAUACAAGCUACUACCUGA — within error, 0.111 ± 0.015
- GGAGACCUAUGUAUACAACCUACUUCCUCA — lower, 0.0381 ± 0.0071
- GGAGACCAUACUAAUACAACCUACUACCUCA — within error, 0.124 ± 0.014
- GGAGACCAUACUAAACAACCUACUUCCUCA — lower, 0.068 ± 0.011
- GGAGAGGAUUCUAUACAACCUACUACCUGA — lower, 0.0768 ± 0.011
- GGAGACCUCACUAUACAACCUACUACCUCA — higher, 0.252 ± 0.029
- GGAGACGAUACUAUACAACCUACAACCUGA — lower, 0.0121 ± 0.0074
- GGAGAGGAUACUAUACAACCUACCUACCUCA — higher, 0.142 ± 0.013
- GGAGUGGAUACUAUACUUCCUACUACCUCA — higher, 0.202 ± 0.013
- GGAGUGGAUACUAUACAACGAACUACCUCA — lower, 0.00366 ± 0.0017
- GGAGACCUUACUAUACAACCUACUACAUCA — within error, 0.106 ± 0.013
- GGAGACGAUACAAUACAACCUACUUCCUCA — within error, 0.126 ± 0.024
- GGAGACCUUACUUUACAACCUACAACCUCA — lower, 0.0873 ± 0.013
- GGAGUGGAUACUAUACAACCUAACUACCUCA — lower, 0.0255 ± 0.0041
- GGAGACCAUACUAUACUACCUACAACCUCA — higher, 0.185 ± 0.023
- GGAGAGUAUACUAUACAACCUACUACCUCA — higher, 0.184 ± 0.011
- GGAGACCUUACUAUACAACCUUCUACCACA — lower, 0.00842 ± 0.0039
- GGAGACCUUACUAUACAACCUACUACCUUCA — higher, 0.16 ± 0.015
- GGAGACCUAUGAUAUGAACCUACAACGUCA — lower, < 0.0001
- GGAGACCUAACUAUACAACCUACUACCUACA — higher, 0.165 ± 0.023
- GGAGACCUAACUAUACAACCUAGUACCUCA — lower, 0.016 ± 0.0088
- GGAGACGAUACUAAACAACCUAGUACCUCA — lower, 0.049 ± 0.0087
- GGAGACCAUACUAUACUACCUACUACGUCA — within error, 0.104 ± 0.017
- GGAGACCUUAACUAUACAACCUACUACCUCA — higher, 0.138 ± 0.01
- GGAGACCUAUGAUUACAACCUACCACCUCA — lower, 0.00484 ± 0.0035
- GGAGACGAAACUAUACAACCUACUACCACA — higher, 0.219 ± 0.031
- GGAGAGCAUAGUAUACAACCUACUACCUCA — lower, 0.0921 ± 0.0087
- GGAGACCUAUGAACUACAACCUACUACCUCA — lower, 0.00389 ± 0.0029
- GGAGACCUAUGUAUACAACCUACUACCGCA — lower, 0.085 ± 0.015
- GGAGACCUUACUAUACAACCUACUCACCUCA — higher, 0.17 ± 0.018
- GGAGACGAUACUAUACAACGUACUACCACA — lower, 0.0317 ± 0.0055
- GGAGACCUUACUAUACAACCUACUACCCUCA — higher, 0.17 ± 0.019
- GGAGACCUAUGUUAACAACCUACUACCUCA — lower, 0.0234 ± 0.0048
- GGAGACCUAACUAUUCAACCUACUACCUCA — within error, 0.138 ± 0.022
- GGAGACCUAUGUAAACAACGUACUACCUCA — lower, 0.0029 ± 0.002
- GGAGAGGAUACUCAUACAACCUACUACCUCA — higher, 0.149 ± 0.015
